# Measurements: ChEMBL document CHEMBL4888484, “Replenishing the malaria drug discovery pipeline: Screening and hit evaluation of the MMV Hit Generation Library 1 (HGL1) against asexual blood stage Plasmodium falciparum ,using a nano luciferase reporter read-out” (2022)
# Out of some 150,000 compounds screened, about 540 (0.36%) showed an effect of 50% or more. Only a selection was taken, and strong results are over-represented in it overall.
# System: Plasmodium falciparum
# Test: Primary screen in NF54 nanoGlo assay, in single point, at 2uM, 72h; a lower Z score goes with more inhibition
# Assay type: functional, Erythrocyte
# Conditions: timepoint 72 hour
Structure (SMILES),% Inhibition [%],Z score
COCCN1C(=O)[C@@H]2C(Cc3ccc(O)cc3)NC3(C(=O)Nc4c(C)cc(C)cc43)[C@@H]2C1=O (some centres undefined),-3,0.41
CC(C)c1nc(C(=O)N[C@@H](C)C(N)=O)cs1,-9,1.83
Cn1c(=O)c2c(-c3ccc(Cl)cc3)n(-c3cccc4cccc(N)c34)cc2n(C)c1=O,96,-11.21
CCc1nc(C)cc(N(C)CCn2nc(C)cc2C)n1,-18,1.72
CC(C)CNC(=O)CS(=O)(=O)Cc1ccccc1,-6,1.18
O=C(Nc1ccc2c(c1)OCO2)c1ccc(=O)n(Cc2ccc(Cl)cc2)c1,-15,1.88
Cn1ncc2c1CCCN(c1nccn3nc(C(F)(F)F)cc13)C2,-10,1.44
CC1CC(N)CCN1C(=O)c1cccc(-c2noc(C3CC3)n2)c1 (centres undefined),56,0.5
CCN(CC)S(=O)(=O)c1ccc(F)c(C(=O)OCCNC(C)=O)c1,-10,0.84
Cc1cc2c(NC(=O)N(Cc3ccsc3)CC(C)C)cccc2nn1,-6,1.12
COc1ccc(C(=O)C[n+]2nc(CNc3ccc(Br)cc3)n3c2CCCCC3)cc1,78,-12.51
Cc1cc(-c2ccccc2)[n+]2ccccc2n1,-15,2.36
CN(CC(=O)NCc1ccco1)c1nnc(N2CCCC2=O)s1,73,-0.5
CN(Cc1ccc2cc(O)ccc2c1)C[C@H]1CCCCO1,8,-0.87
CC(=O)Nc1ccc(-c2cn3c4ccccc4ccc3[n+]2C)cc1,87,-10.86
Clc1cccc(CNCCCNc2ccncc2)c1Cl,67,-8.81
O=C(Nc1cccc2cccnc12)c1cscn1,9,-1.21
O=C1C[C@]2(CC2(c2ccccc2)c2ccccc2)C(=O)N1c1cccc(Br)c1,19,-3.6
COc1ccc(S(=O)(=O)N2CCC(n3cnnc3C)CC2)cc1Cl,-11,1.63
CCn1cc(C(=O)O)c(=O)c2cc(F)c(N3CCN(S(=O)(=O)c4ccccc4)CC3)cc21,34,0.66
CC1(C)CO[C@@H](CC(=O)N2CCOC3(CCS(=O)(=O)CC3)C2)C1,0,0.06

Structure (SMILES),% Inhibition [%],Z score
COc1ccc(-c2nn(-c3ccccc3C)cc2CN(C)Cc2nccn2C)cc1F,-8,1.05
N#Cc1ncn(C[C@H]2CCC3(CCCCC3)O2)c1C#N,-10,1.82
Nc1nn2cc(-c3cc4ccccc4o3)nc2c2ccccc12,-6,1.22
Cc1ccccc1OC[C@@H](O)CN(C(C)C)C(C)C,-2,0.31
Nc1nnnn1CC(=O)N[C@H]1CC(=O)Nc2ccccc21,10,-1.71
CC(=O)N[C@@H]1CN(Cc2nccn2Cc2ccccc2)C[C@H]1c1nccn1C,30,-1.12
CNC(=O)[C@H]1CCN(c2ncc(F)c(OC)n2)C1,-10,1.93
CC1(C)CCC(Nc2ccc(C(N)=O)nn2)CC1,77,-11.08
Cc1cc(NC(=O)c2ccc3c(c2)C(=O)N(C[C@H]2CCCO2)C3=O)no1,-8,1.45
COc1cccc(C(=O)C[n+]2cc(-c3ccc(Br)cc3)n(C)c2N)c1,35,-0.41
CNCCc1c(-c2ccccc2)[nH]n(-c2ccccc2)c1=O,82,-6.33
O=C1[C@@H]2C(c3ccccc3Cl)=NO[C@@H]2C(=O)N1c1ccc2ccccc2c1,-9,1.2
O=C(NCCn1c(=O)[nH]c2ccsc2c1=O)c1cc(-c2ccc(F)cc2)c[nH]1,-4,0.72
Cc1cn2nc(C(=O)NCCc3ccc(S(N)(=O)=O)cc3)cc2c(=O)[nH]1,-18,3.38
Cc1ccc(C)c(C(=O)N[C@@H](C)c2nc(-c3cccnc3)cs2)c1,0,-0.01
COc1ccc(CC(=O)Nc2cc(C3CC3)nn2-c2nc(C)cc(=O)[nH]2)cc1,0,-0.01
CCC1(N2CCOCC2)CCN(c2ncc(C(F)(F)F)s2)CC1,12,-1.55
COc1cc(C)c2[nH]c3c(c(=O)c2c1)CN(CC(=O)Nc1ccc2c(c1)OCO2)CC3,44,-0.61
COc1ccc(-c2cc3n(n2)C[C@@](C)(C(=O)NCc2ccccc2OC)N(c2cccc(OC)c2)C3=O)cc1,51,-8.04
O=C(COc1ccc(Br)cc1F)N[C@@H](C(=O)O)c1ccc(F)c(F)c1,-17,2.1
Cc1cnc(=O)n(CC(=O)N2CCN(c3ccccc3F)CC2)c1,-1,0.07

Structure (SMILES),% Inhibition [%],Z score
CC(NCc1ccc(Br)c2cccnc12)C1CCOC1 (centres undefined),-5,0.52
C[C@@H](C(=O)Nc1nccs1)N1CCCC1,-4,0.56
Cc1nccn1C[C@H]1CCCN(C(=O)Cn2cccn2)C1,-3,0.6
CCc1ccc(-c2cc3n(n2)C[C@@](C)(C(=O)NC2CCCCC2)N(c2cc(C)cc(C)c2)C3=O)cc1,71,-11.34
CC1CCC(C(C)C)C(OC(=O)Cn2nnc(C(N)=O)n2)C1 (centres undefined),19,-2.22
c1ccc2c(N3CCCC3)nc(N3CCN(C4CCCCC4)CC3)nc2c1,-5,0.7
C[C@H]1Cc2ccccc2N1C(=O)Cn1cc(-c2ccn(C)n2)nn1,6,-0.77
Cc1nn(C(C)(C)C)c2nc(C3CC3)cc(C(=O)N3CCN(c4ccccc4)CC3)c12,7,-1.07
Nc1ccnc2c(-c3ccncc3)cccc12,-2,0.26
NC(=NCc1csc2ccccc12)N1CCN(c2nccs2)CC1,5,-0.56
Cc1cccc(-n2c(=O)[nH]c3nc(N4CCCC4)ncc3c2=O)c1C,-4,0.62
COc1ccc(Cl)cc1-c1c(N2CCCC2)cn[nH]c1=O,1,-0.09
CCOC(=O)c1n[nH]cc1CNCc1cccnc1N(C)C,4,-0.61
CC(C)CN1CCCC1C(=O)N1CCO[C@H]2CCC[C@H]21 (some centres undefined),-5,0.92
COc1ccc(NC(=O)CN2C(=O)[C@H]3CCCC3=Nc3ccccc32)cc1,1,-0.17
CN1CCC(N2CCN(Cc3ccc4cc(O)ccc4c3)CC2)CC1,90,-8.27
Cc1n[nH]nc1-c1nc(-c2ccncc2)nn1[C@H]1CCS(=O)(=O)C1,-6,0.87
CCn1nnc2cc(C(=O)N3CCN(C(c4ccccc4)c4ccccc4)CC3)ccc21,32,-3.63
CCn1cc(CN2CC[C@H]3C(=O)NCCCCCCN(Cc4ccncc4)[C@@H]3C2)c(C)n1,2,-0.2
Cc1ccc(C(=O)N2CCC[C@H](CCC(=O)N3CCN(c4ccccn4)CC3)C2)s1,-8,1.24
Cc1cc(C)nc(O[C@H]2CCCN(C(=O)c3cccn(C)c3=O)C2)n1,-2,0.22

Structure (SMILES),% Inhibition [%],Z score
Cc1ccc(C(=O)C[n+]2cc(-c3ccc(-c4ccccc4)cc3)n(C)c2N)cc1,42,-0.38
CC[C@H]1CCCCCN1C(=O)c1ccnc(OC2CCC2)c1,-5,0.5
Cc1cc(N(C)C)ccc1NC(=O)CCN1C(=O)c2ccccc2N2C(=O)CC[C@]12C,2,-0.43
COc1ccc(CN2C(=O)Cc3ccccc3[C@@H](C(=O)O)[C@@H]2c2ccccc2)c(OC)c1,0,-0.05
Cc1c(C2=NO[C@H]3C(=O)N(c4ccc(Cl)cc4)C(=O)[C@@H]23)cnn1C,-7,1
C[C@@H](C(=O)OCc1cccc2cccnc12)N1CCOCC1,-4,0.63
COc1ccc(-c2nc(C)cc(C)c2CNC(=O)c2ccco2)cc1,-2,0.33
O=C(NCCN1C(=O)COC1=O)c1cccs1,12,-2.12
Cc1nn(C)c(Cl)c1C(=O)Nc1ccc2ccccc2c1,10,-1.64
N[C@H]1C[C@@H](c2cc(N3CCN(C4CCCCC4)CC3)nc(N3CCCC3)n2)C1,56,-8.12
O=C(N[C@H]1CCc2ncccc2C1)c1cccc(B(O)O)c1,-4,0.45
Cc1ccc(S(=O)(=O)N(CC(=O)N[C@@H](C)c2ccccc2)c2cccc(Br)c2)cc1,50,-1.08
CCN1CC(=O)N[C@H]2CN(C(=O)c3cnn(CC)c3C)CC[C@@H]2OCc2cccc(c2)Oc2cc(OC(C)C)cc(c2)C1=O,-5,0.73
Cc1cc(C)cc(NC(=O)C23CCC(C)(C(=O)C2=O)C3(C)C)c1 (centres undefined),9,-1.39
Cc1ccnc([C@@H](NC(=O)c2c[nH]c3cc(C)nn3c2=O)C2CC2)c1,-2,0.39
CCOc1cc(C(c2c(C)n(C)n(-c3ccccc3)c2=O)c2c(C)n(C)n(-c3ccccc3)c2=O)ccc1OCc1ccccc1,75,-5.78
C[C@H]1NC(=O)N(c2cccc(C#N)c2)C1=O,-4,0.53
C=CCN1C(=O)OC(C)(CCC=C(C)C)C1(C)O (centres undefined),76,-1.64
CC(C)NC[C@H](O)Cn1c(-c2ccccc2)ccc1-c1ccccc1,8,-1.24
